Among all 360,000 compounds or so, about 2,900 (0.81%) were called active. This is one part of a sample in which actives are shown more often than they occur. A number with no mark means an inactive call.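 The calls were made as follows: active = inhibition above the mean inhibition across every tested compound plus 3 SD (cut at about 22% in these data); inactive = the rest.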
What follows are compounds tested against Perilipin-5 (Homo sapiens) + 1-acylglycerol-3-phosphate O-acyltransferase ABHD5 (Homo sapiens) (UniProt Q00G26+Q8WTS1) (assay: blockers of ABHD5 binding to perilipin-5 – cell lysate, split luciferase complementation, luminescence, primary screen (AID 602281;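 also: 0% = DMSO only wells and the 100% control is not disclosed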)). Details: Split G. princeps luciferase complementation, 4 h, at 4 µM, stronger effect = higher value.
Perilipin-5 (Homo sapiens) + 1-acylglycerol-3-phosphate O-acyltransferase ABHD5 (Homo sapiens), sequence (Q00G26 whole entry, looked up): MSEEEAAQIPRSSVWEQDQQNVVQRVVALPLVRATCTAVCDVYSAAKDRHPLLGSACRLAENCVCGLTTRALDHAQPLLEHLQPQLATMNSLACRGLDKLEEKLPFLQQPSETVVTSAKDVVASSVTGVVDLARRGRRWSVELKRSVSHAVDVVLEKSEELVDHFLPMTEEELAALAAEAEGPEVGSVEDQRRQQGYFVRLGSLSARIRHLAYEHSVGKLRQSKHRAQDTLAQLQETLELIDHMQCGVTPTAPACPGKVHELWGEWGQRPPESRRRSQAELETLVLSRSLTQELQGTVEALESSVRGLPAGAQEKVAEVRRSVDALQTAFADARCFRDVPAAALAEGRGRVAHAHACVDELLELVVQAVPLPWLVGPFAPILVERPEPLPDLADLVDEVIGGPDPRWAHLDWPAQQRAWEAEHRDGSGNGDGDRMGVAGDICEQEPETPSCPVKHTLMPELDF
Perilipin-5 (Homo sapiens) + 1-acylglycerol-3-phosphate O-acyltransferase ABHD5 (Homo sapiens), sequence (Q8WTS1 whole entry, looked up): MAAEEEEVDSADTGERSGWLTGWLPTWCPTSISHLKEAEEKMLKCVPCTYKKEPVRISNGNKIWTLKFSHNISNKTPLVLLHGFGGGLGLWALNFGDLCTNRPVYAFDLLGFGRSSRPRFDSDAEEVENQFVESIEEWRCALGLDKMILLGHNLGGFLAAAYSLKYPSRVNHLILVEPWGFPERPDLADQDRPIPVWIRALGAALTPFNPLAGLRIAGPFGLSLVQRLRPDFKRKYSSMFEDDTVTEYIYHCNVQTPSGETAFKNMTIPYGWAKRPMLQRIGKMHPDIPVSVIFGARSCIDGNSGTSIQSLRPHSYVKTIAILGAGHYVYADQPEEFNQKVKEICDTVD
For `Cc1c(CCO)sc[n+]1CC(=O)OC12CC3CC(CC(C3)C1)C2`, the inhibition was -1.3%.
`Cc1cc(C)c2c(n1)sc1c(=O)n(-c3ccccc3)c(=O)[nH]c12` was tested, and the inhibition was 9.86%.
Compound `CN(C)NC(=O)c1csnc1-c1c(Cl)cccc1Cl` has an inhibition of -5.5%.
With `CCN1CCN(C(=O)C2CCCN(S(=O)(=O)c3ccc(OC)c(OC)c3)C2)CC1` (configuration not stated) the inhibition was 7.45%.
In the case of `COC(=O)c1ccc(COC(=O)C2CCN(S(=O)(=O)c3c(Cl)cccc3Cl)CC2)o1`, the inhibition was 1.49%.
Work on `COc1ccc(CNC(=O)C(c2ccc(O)cc2)N(Cc2ccco2)C(=O)c2snc(C(N)=O)c2N)cc1` (configuration not stated) yielded an inhibition of -11.3%.
Compound `COc1cccc(C2CC(c3ccccc3)=NN2S(=O)(=O)c2ccccc2)c1OC` (configuration not stated) has an inhibition of -7.74%.
Compound `CCOc1ccc2nc(Cl)c(C3CC(c4ccccc4)=NN3C(=O)c3cccs3)cc2c1` (configuration not stated) has an inhibition of -5.74%.
Compound `Cc1c(C)c2c(OCC(=O)N[C@@H](C(=O)O)c3ccccc3)cc3c(c2oc1=O)CCC(C)(C)O3` has an inhibition of 9.96%.
With `Cc1ccnc(NC(=O)c2ccc(Cl)c([N+](=O)[O-])c2)c1` the inhibition was 5.06%.
`O=C(O)c1ccc(S(=O)(=O)N2CCC(Cc3ccccc3)CC2)cc1` showed an inhibition of -8.86%.
`COCCN(Cc1ccccc1)C(=O)Cc1ccc(S(=O)(=O)N2CCOCC2)s1` showed an inhibition of -7.33%.
Compound `CN(C)CCNC(=O)C(C(=O)c1ccccc1)n1ccccc1=O` (configuration not stated) has an inhibition of -4.39%.
`Fc1cccc(Cc2c(-c3ccc(Cl)cc3)nc3ccc(Cl)cn23)c1` was tested, and the inhibition was 11.5%.
For `CCC(=O)N1CCc2cc(Br)c(S(=O)(=O)NCCN3CCCCC3CC)cc21` (configuration not stated), the inhibition was 6.34%.
`COc1ccc2sc(-c3ccccc3OC)c(-c3ccc(OCCN4CCCC4)cc3)c2c1` was tested, and the inhibition was 25.4% (active).
With `COc1ccc(CCNC(=O)CN(c2ccccc2)S(C)(=O)=O)cc1OC` the inhibition was 6.8%.
`O=C1C=C(c2ccc(Cl)cc2)C(=O)N1Nc1ccccc1` was tested, and the inhibition was 66.8% (active).
For `O=C(O)c1cnn2c(C(F)(F)F)cc(-c3ccccc3)nc12`, the inhibition was 6.31%.
`O=C(c1cc(COc2ccc(F)cc2F)on1)N1CCOCC1` showed an inhibition of -0.17%.
`CCc1nc(C)cn1S(=O)(=O)c1cc([N+](=O)[O-])ccc1Cl` was tested, and the inhibition was 4.39%.
With `CC(C)C1Cc2[nH][nH]c(=O)c2C(c2ccc(Cl)cc2)O1` (configuration not stated) the inhibition was 4.21%.
`C#CCOCCOCCOCCNc1nc(N2CCN(C(=O)CCCCCCCCCCNC(=O)Cn3cc(CCCCCN)nn3)CC2)nc(N2CCN(C(=O)CCCCCCCCCCNC(=O)[C@H](CO)n3cc(CCCSC)nn3)CC2)n1` was tested, and the inhibition was 44% (active).
Work on `CCOc1ccc(NC(=O)C(C)N2C(=O)c3ccccc3C2=O)cc1` (configuration not stated) yielded an inhibition of -3.97%.
`Cn1c(=O)[nH]c2c(c(C(=O)O)nn2C)c1=O` showed an inhibition of 18.8%.
For `O=C(O)c1ccc2c(c1)C(=O)N(c1ccc(/C=C/C(=O)c3ccccc3)cc1)C2=O`, the inhibition was 50.4% (active).
Compound `CC(N)C12CC3CC(CC(O)(C3)C1)C2` (configuration not stated) has an inhibition of -6.3%.
`CCc1ccccc1NC(=O)/C(=C/c1ccccc1)c1ccccc1` was tested, and the inhibition was -13.9%.
`O=C(NC1CCN(S(=O)(=O)c2ccc(F)cc2)CC1)c1ccccc1` gave an inhibition of 4.55%.
`COc1ccc(C(C(=O)NCc2ccccc2)n2c(=O)c(-c3ccccc3)nc3ccccc32)cc1` (configuration not stated) gave an inhibition of 18.6%.
`COc1ccccc1C(=O)C(O)c1ccccc1OC` (configuration not stated) gave an inhibition of 4.01%.
In the case of `CC1Cc2ccccc2N1CC(=O)Nc1ccc2c(c1)OC(F)(F)O2` (configuration not stated), the inhibition was -17.3%.
`N#C/C(=C(\O)C(F)(F)F)c1nnc2n1CCCCC2` was tested, and the inhibition was 4.79%.
Compound `Cc1ccc2c(c1)C1CN(C)CCC1N2S(=O)(=O)c1ccc(Oc2ccc([N+](=O)[O-])cc2)cc1` (configuration not stated) has an inhibition of 15.8%.
`CN(C)c1cccc(C(=O)N2CCC(n3nccc3NC(=O)C3CCOC3)CC2)c1` (configuration not stated) was tested, and the inhibition was -0.66%.
`C(=C\c1ccccc1)/CSc1nnc(-c2cccnc2)n1Cc1ccco1` was tested, and the inhibition was 7.27%.
Work on `O=C(CN1C2CCC1CC(NC(=O)C1CC1)C2)NCc1ccccc1` (configuration not stated) yielded an inhibition of -2.07%.
With `O=C(NCCOCc1ccc(Cl)cc1)c1ncn[nH]1` the inhibition was 24.2% (active).
Work on `Cc1[nH]c2ccccc2c1C(=O)C(C)Sc1nnc(C2CC2)o1` (configuration not stated) yielded an inhibition of -5.93%.
`COc1ccc(/C(O)=C2/C(=O)C(=O)N(CCCN(C)C)C2c2ccccc2)cc1OC` (configuration not stated) gave an inhibition of -4.94%.
For `CC(=O)c1ccc(NC(=O)CCc2nnc3ccc(NCc4ccco4)nn23)cc1`, the inhibition was 27.9% (active).
With `CC(=O)c1c(C)n(-c2ccc(N(C)C)cc2)c2ccc(OCC(N)=O)cc12` the inhibition was -5.31%.
For `Cc1ccc(SC(CC(=O)c2ccc(C(C)(C)C)cc2)C(=O)O)cc1` (configuration not stated), the inhibition was 84.9% (active).
`O=C(Nc1cccc(Cl)c1Cl)c1ccccc1NC(=O)C1CC=CCC1C(=O)O` (configuration not stated) gave an inhibition of -5.77%.
`COc1ccc(S(=O)(=O)Nc2ccc3oc(C)c(C(C)=O)c3c2)cc1` showed an inhibition of 4.01%.
`C=CCNC(=O)/C=C/c1ccc(C(C)C)cc1` showed an inhibition of -1.9%.
For `CCOC(=O)C(=Cc1ccccc1OC)C(=O)OCC`, the inhibition was 35.8% (active).

— PubChem BioAssay AID602281 (The Scripps Research Institute Molecular Screening Center, 2012)
